Results on four compounds are retold here after PubChem BioAssay.

Molecules are shown by their SMILES. Some of the results follow. Unmarked numbers belong to inactive results. Calls of active or inactive are those of the source.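 How the source made its calls, unless noted: active means inhibition above the mean over all tested compounds plus 3 SD, which no compound reached; inactive means the rest.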

The target in assay [1] is Galanin receptor type 2 (Homo sapiens) (UniProt O43603). In words: blockers of human galanin receptor 2 – cell-based, confirmation (AID 866; in the data active means inhibition above about 27%;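 further: cells stimulated with galanin at about its EC80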). The following applies: GALR2-expressing cells, antagonist mode, at 4 µM, active compounds read high.
Sequence of Galanin receptor type 2 (Homo sapiens) (O43603 whole entry, looked up): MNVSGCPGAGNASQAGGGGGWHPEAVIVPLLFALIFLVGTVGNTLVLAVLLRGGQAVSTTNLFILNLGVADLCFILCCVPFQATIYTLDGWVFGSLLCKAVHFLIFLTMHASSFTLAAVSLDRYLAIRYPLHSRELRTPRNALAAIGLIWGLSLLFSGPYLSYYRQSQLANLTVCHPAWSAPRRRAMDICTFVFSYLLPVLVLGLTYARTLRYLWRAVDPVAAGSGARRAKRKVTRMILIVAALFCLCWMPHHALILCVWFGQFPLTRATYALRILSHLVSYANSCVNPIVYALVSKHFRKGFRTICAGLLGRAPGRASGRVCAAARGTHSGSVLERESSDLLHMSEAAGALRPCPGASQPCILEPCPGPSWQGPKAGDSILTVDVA
The nature of assay [2]: nonspecific BLA reporter inhibition – CHO NFAT-bla cells, FRET readout, counter-screen for GALR2 antagonist project, confirmation (AID 867;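 active means inhibition above the mean inhibition across tested compounds plus 3 SD, cut at about 27% in these data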;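 further: 0% = 500 nM thapsigargin stimulated wells and 100% = unstimulated BSA only wells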). The following applies: beta-lactamase FRET, thapsigargin-stimulated, at 4.2 µM, active compounds read high.
For assay [3], the system named is TLR4-MyD88 interaction (human), BLA complementation. In words: disruptors of TLR4 binding to MyD88 – cell-based, HeLa CL3-4, BLA complementation, FRET ratio, confirmation (AID 941;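 active means mean inhibition across three repeat runs above about 25% carried over from the earlier screen, limit read from the data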;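 further: plate controls were DMSO only for no effect and clavulanic acid blocking BLA at full dose for full effect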). The following applies: CCF4 FRET ratio, at 8.4 µM, active compounds read high.
Assay [4] can be described thus: BLA reporter interference in HeLa cells – cell-based, full-length BLA, CCF4 FRET ratio, artefact control for TLR4-MyD88 binding inhibitor project, confirmation (AID 1237;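 active means mean inhibition over three repeats above about 26% taken from the earlier screen, limit read from the data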;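 further: HeLa cells stably expressing beta-lactamase reporter as counterscreen for TLR4-MyD88 inhibitors; 0% = DMSO and 100% = clavulanic acid full inhibition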). Particulars: at 8.4 µM, active compounds read high.
Assay [5] has as its target Serine protease HTRA1 (Homo sapiens) (UniProt Q92743). In words: confirming inhibition of human HTRA1 – biochemical, fluorescence polarization, confirmation (AID 540248;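 active means mean inhibition over three repeats above a set limit taken from the earlier primary screen, cut at about 37% in these data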;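 further: 0% = HTRA1 with DMSO and 100% = wells lacking HTRA1; inhibitors block probe binding so polarization drops and inhibition rises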). Particulars: recombinant HTRA1, FP-rhodamine activity-based probe, at 5.96 µM, active compounds read high. In general terms: In fluorescence polarisation assays a small probe gives low polarisation when free and higher when bound to something large.

Assay [6] can be described thus: BSA probe fluorescence interference – biochemical, TAMRA-labeled BSA, counter-screen for TCR-CD3 interaction inhibitor project (AID 652035; in the data active means inhibition above about 23%;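 further: 0% = buffer low control and 100% = reference high control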). The following applies: TAMRA-labeled BSA probe fluorescence counterscreen; at 9.4 µM; active compounds read high.
Assay [7] relates to T-cell receptor (TCR)-CD3 interaction, human. In words: blockers of TCR binding to CD3 – biochemical, fluorescence, TAMRA-labeled TCR probe, confirmation (AID 652036; in the data active means inhibition above about 19%). Particulars: TAMRA-labeled TCR probe fluorescence binding assay; at 9.4 µM; active compounds read high.
For assay [8], the system named is HIV-1 integrase (multimerization). In words: stimulation of HIV-1 integrase oligomerization – biochemical, TR-FRET, counter-screen for LEDGF/p75 integration inhibitor project (AID 1053131; in the data active means activation above about 8.9%). The following applies: TR-FRET HIV-1 integrase multimerization, at 7.7 µM, active compounds read high. (In TR-FRET formats the signal depends on donor and acceptor labels being close together.)

Assay [9] can be described thus: compounds disturbing TR-FRET signal readout – biochemical, HIV-1 IN multimerization, artefact control for LEDGF/p75-dependent integration inhibitor project, confirmation (AID 1053135).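 Further: 0% = integrase with antibodies and DMSO and 100% = antibodies without integrase.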 The following applies: TR-FRET optical interference counterscreen, at 7.7 µM, active compounds read high.
Assay [10] has as its system HIV-1 integrase / human LEDGF/p75 complex. In words: blockers of LEDGF/p75-dependent integrase activity – biochemical, TR-FRET, confirmation (AID 1053136; in the data active means inhibition above about 14%). Particulars: TR-FRET LEDGF/p75-dependent HIV-1 integration, at 3.7 µM, active compounds read high.
Assay [11] is described as follows: reduced OD of T4-infected AddAB+ E. coli – absorbance, E. coli V3065, T4 phage, triplicate, AddAB inhibitor project, confirmation (AID 488942;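 active means mean inhibition above a set limit taken from the earlier primary screen, cut at about 13% in these data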;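 further: higher means less bacterial growth since AddAB block lets phage replicate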). Particulars: E. coli V3065 expressing H. pylori AddAB, at 11.9 µM, active compounds read high, T4 phage with gene 2 nonsense mutations.
A short description of assay [12]: reduced OD of phage-infected RecBCD+ V66 E. coli – absorbance, mutant T4 phage, counter-screen for AddAB inhibitor project (AID 488955;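 active means mean inhibition above the mean of solvent-only control wells plus 3 SD, cut at about 4% in these data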;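 further: optical density read after an 18 h incubation at 37 °C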). The following applies: OD growth, at 11.9 µM, active compounds read high.
Assay [13] is described as follows: bacterial growth inhibitors – absorbance, counter-screen for AddAB inhibitor project, confirmation (AID 488956; in the data active means inhibition above about 25%). Particulars: bacterial viability, absorbance (AddAB counterscreen); at 11.9 µM; active compounds read high. (Counterscreens check selectivity or assay interference.)
The nature of assay [14]: reduced OD of V66 E. coli with T4 gene 2 phage – absorbance, RecBCD inhibitor project, confirmation (AID 651982;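 active means mean inhibition over triplicates exceeding the hit threshold derived in the original primary screen, cut at about 11% in these data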). Particulars: E. coli V66 + T4 2- phage, growth OD; at 11.9 µM; active compounds read high.
A short description of assay [15]: bacterial growth inhibition – absorbance, high throughput, counter-screen for RecBCD inhibitor project (AID 651983; in the data active means inhibition above about 20%;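 further: E. coli strain V66 grown with compound alone and no phage infection; 0% = bacteria with DMSO vehicle only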). Particulars: E. coli viability, absorbance (OD) growth; at 11.9 µM; active compounds read high.
Assay [16] in a line: reduced optical density, T4-challenged addAB+ bacteria – absorbance, E. coli V3065, T4 phage, counter-screen for RecBCD inhibitor project, confirmation (AID 651984;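 active means mean inhibition above the solvent-only control wells' mean plus 3 SD, cut at about 22% in these data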;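 further: higher means less bacterial growth from phage killing when AddAB is blocked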). Particulars: E. coli expressing H. pylori AddAB + T4 phage, OD growth; at 11.9 µM; active compounds read high; gene 2 mutant T4, recBCD-deleted host.
The target of assay [17] is Sphingosine 1-phosphate receptor 4 (Homo sapiens) (UniProt O95977). In words: blockers of human S1P4 signalling – cell-based, confirmation (AID 1524; in the data active means inhibition above about 30%). Particulars: S1P4-expressing cell line, antagonist mode, reporter read-out; at 4.98 µM; active compounds read high.
Sequence of Sphingosine 1-phosphate receptor 4 (Homo sapiens) (O95977 whole entry, looked up): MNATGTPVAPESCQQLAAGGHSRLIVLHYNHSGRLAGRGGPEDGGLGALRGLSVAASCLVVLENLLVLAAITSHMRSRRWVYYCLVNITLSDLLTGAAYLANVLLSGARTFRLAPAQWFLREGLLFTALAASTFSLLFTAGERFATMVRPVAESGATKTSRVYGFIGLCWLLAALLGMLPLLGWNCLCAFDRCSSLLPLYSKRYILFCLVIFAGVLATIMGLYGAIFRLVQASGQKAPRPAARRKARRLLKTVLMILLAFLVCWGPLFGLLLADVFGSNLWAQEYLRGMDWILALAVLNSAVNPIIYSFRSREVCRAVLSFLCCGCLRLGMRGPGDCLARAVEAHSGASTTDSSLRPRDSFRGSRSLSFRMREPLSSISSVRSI
For assay [18], the target named is Sphingosine 1-phosphate receptor 1 (Homo sapiens) (UniProt P21453). In words: blockade of human S1P1 receptor – cell-based, counter-screen for S1P4 antagonist project (AID 1564; in the data active means inhibition above about 40%;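 further: receptor stimulated with S1P near its EC80; 0% = agonist stimulated wells and 100% = vehicle only wells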). The following applies: cell-based S1P1 antagonist counterscreen, at 4.98 µM, active compounds read high.
Sequence of Sphingosine 1-phosphate receptor 1 (Homo sapiens) (P21453 whole entry, looked up): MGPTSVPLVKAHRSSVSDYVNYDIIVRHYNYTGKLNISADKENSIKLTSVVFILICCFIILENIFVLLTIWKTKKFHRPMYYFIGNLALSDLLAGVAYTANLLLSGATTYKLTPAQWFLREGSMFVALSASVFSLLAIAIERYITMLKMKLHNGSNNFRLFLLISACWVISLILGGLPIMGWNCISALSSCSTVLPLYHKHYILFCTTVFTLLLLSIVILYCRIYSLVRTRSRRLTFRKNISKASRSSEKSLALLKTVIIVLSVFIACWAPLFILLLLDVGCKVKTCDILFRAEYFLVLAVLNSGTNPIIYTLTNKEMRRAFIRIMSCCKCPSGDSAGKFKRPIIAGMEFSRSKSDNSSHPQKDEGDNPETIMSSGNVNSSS
Assay [19] addresses Toll-like receptor 9 (Homo sapiens) (UniProt Q9NR96). In words: disruptors of TLR9 binding to MyD88 – cell-based, CHO, BLA complementation, fluorescence, triplicate, confirmation (AID 540250;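 active means mean inhibition across three repeats above about 21% taken from the earlier screen, limit read from the data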;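 further: blue over green emission ratio reports constitutive TLR9 MyD88 association via BLA complementation; 0% = DMSO vehicle wells and 100% = clavulanate BLA inhibitor wells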). The following applies: CCF4 FRET ratio, at 4.98 µM, active compounds read high.
Assay [20] can be described thus: BLA reporter readout interference – cell-based, fluorescence, artefact control for TLR9-MyD88 binding inhibitor project (AID 540251;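 active means mean inhibition above a 50% cutoff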;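 further: counterscreen of TLR9-MyD88 hits on CMV-driven BLA in CHO-K1 cells; 0% = DMSO alone and 100% = clavulanate blocking BLA; higher means less blue over green ratio so more BLA blockade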). The following applies: CHO-BLA cells, CCF4 FRET ratio, at 4.98 µM, active compounds read high.
Assay [21] is described as follows: CHO cell viability loss – luminescence, single concentration, cytotoxicity control for TLR9-MyD88 binding inhibitor project (AID 588336; in the data active means inhibition above about 11%). Particulars: TLR9-MyD88 CHO cells cytotoxicity, at 4.98 µM, active compounds read high.
The target in assay [22] is Receptor-interacting serine/threonine-protein kinase 2 (Homo sapiens) (UniProt O43353). In words: inhibitors of RIPK2 association with NOD2 – fluorescence, CHO cells, BLA complementation, triplicate, confirmation (AID 624370;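 active means mean inhibition across replicates above a set limit taken from the earlier primary screen, cut at about 21% in these data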;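 further: 0% = DMSO-only wells and the high end = clavulanate BLA-blocked wells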). The following applies: CCF4 FRET, at 4.98 µM, active compounds read high.
Sequence of Receptor-interacting serine/threonine-protein kinase 2 (Homo sapiens) (O43353 whole entry, looked up): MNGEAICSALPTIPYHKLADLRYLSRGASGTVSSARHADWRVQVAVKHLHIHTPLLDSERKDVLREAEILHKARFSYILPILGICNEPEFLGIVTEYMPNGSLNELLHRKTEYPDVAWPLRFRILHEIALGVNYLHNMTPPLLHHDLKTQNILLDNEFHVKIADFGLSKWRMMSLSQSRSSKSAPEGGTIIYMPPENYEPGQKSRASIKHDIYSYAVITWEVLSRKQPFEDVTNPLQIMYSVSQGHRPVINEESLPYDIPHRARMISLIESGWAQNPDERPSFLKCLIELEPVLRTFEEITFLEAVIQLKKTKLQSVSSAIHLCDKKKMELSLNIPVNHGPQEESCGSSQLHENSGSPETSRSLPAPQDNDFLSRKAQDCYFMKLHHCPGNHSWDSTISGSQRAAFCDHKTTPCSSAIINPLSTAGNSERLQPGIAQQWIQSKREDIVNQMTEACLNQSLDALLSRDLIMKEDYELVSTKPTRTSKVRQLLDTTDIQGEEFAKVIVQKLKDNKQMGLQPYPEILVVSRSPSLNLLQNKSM
A short description of assay [23]: BLA reporter readout interference – cell-based, CHO-K1 CMV-bla, CCF4 FRET, fluorescence, artefact control for NOD2-RIPK2 interaction inhibitor project, confirmation (AID 624371;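 active means mean inhibition above the low-control mean inhibition plus three low-control SD, cut at about 11% in these data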;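 further: 0% = DMSO only wells and 100% = clavulanate high control wells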). Particulars: CCF4 FRET ratio, counterscreen, at 4.98 µM, active compounds read high.

Sequence of Toll-like receptor 9 (Homo sapiens) (Q9NR96 whole entry, looked up): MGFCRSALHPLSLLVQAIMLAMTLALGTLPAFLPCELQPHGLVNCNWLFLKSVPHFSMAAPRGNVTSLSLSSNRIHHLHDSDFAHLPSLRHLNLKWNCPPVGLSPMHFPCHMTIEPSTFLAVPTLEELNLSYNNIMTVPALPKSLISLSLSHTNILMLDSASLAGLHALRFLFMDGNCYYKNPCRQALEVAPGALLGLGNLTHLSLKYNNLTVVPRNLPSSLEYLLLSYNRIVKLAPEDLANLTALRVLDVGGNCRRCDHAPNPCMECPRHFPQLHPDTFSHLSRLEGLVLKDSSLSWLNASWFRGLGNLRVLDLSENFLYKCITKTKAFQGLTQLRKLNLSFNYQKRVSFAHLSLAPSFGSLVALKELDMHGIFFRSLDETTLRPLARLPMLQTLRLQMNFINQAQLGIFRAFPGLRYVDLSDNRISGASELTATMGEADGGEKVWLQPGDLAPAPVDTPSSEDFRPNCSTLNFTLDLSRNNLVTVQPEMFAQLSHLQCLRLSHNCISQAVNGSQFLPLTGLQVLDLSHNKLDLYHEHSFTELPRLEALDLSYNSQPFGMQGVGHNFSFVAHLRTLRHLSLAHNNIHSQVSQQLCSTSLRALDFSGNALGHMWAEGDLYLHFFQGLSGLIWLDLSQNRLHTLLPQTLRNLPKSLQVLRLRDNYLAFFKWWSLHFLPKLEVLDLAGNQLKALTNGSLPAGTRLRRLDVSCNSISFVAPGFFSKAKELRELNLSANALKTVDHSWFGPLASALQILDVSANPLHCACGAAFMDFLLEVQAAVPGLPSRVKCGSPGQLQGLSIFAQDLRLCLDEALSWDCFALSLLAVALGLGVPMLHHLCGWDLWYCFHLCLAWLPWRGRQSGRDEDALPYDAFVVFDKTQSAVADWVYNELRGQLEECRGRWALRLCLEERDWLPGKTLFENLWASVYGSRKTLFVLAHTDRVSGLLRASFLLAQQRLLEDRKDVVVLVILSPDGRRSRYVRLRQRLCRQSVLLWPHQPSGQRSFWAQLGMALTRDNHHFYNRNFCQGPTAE

In general, inhibition refers to the drop in the measured response relative to a control, in per cent. As to `CCc1ccc2c(c1)C1(NN=C(c3ccccc3)S1)C(=O)N2` (stereo not given), the inhibition in [1] was 24.4%; in [2], 24.7%; in [3], 13.3%; in [4] it was 19.7%; in assay [5], 63.9% (active).
With `Cc1ccccc1NCC(=O)N/N=C\c1ccc([N+](=O)[O-])s1`, the inhibition in [6] is 1.19%; in assay [7] it was 7.69%; in assay [9], 1.03%; in assay [10], -2.15%. Besides, the activation in assay [8] was -0.2%.
Take `C=CC1=C(C(=O)O)N2C(=O)[C@@H](NC(=O)/C(=N/OCC(=O)O)c3csc(N)n3)[C@H]2SC1`: the inhibition in assay [11] was 102% (active); in assay [12] it was 100% (active); in assay [13], 101% (active); in assay [14], 100% (active); in assay [15], 101% (active); in assay [16], 101% (active). Besides, the inhibition in assay [6] is 6.41%; in assay [7], 20% (active); in assay [9], -213%; in assay [10], 90.4% (active). In addition, in assay [8], the activation is 42.3% (active).
Regarding `O=C1c2cccc3c([N+](=O)[O-])ccc(c23)C(=O)N1CC1CCCO1` (stereo not given), the inhibition in [3] is 82.5% (active); in assay [4], 108% (active); in assay [17], 112% (active); in [18] it was 118% (active); in assay [19], 45.8% (active); in assay [20], 73.2% (active). Further, the values for the inhibition in assay [21], in assay [22] and in assay [23] were 56.5% (active), 83% (active) and 70.6% (active), respectively.
